SNCA expr inhib: Primary qHTS assay for inhibitors of alpha-synuclein gene (SNCA) expression. 0.17% of 140,000 active. Potency, µM (series often up to 57.2 µM), most hits filed as inhibitors. AID 1671194, 2021. HEK-293 SNCA-luciferase knock-in, luminescence, 24 h; further: nearly all actives have a fitted effect of over 45% in size
IP6K1 inh: Primary qHTS assay for small molecule inhibitors of Inositol hexaphosphate kinase 1 (IP6K1); Inositol hexakisphosphate kinase 1 (Homo sapiens), Q92551; IP6K1 kinase, ADP-Glo luminescence, 2 h; hits give low values; activity change, % (series mostly up to about 58 µM); 0.81% of 140,000 active; in the data active means activity change below about -25%
Target sequence (Q92551 whole entry, looked up): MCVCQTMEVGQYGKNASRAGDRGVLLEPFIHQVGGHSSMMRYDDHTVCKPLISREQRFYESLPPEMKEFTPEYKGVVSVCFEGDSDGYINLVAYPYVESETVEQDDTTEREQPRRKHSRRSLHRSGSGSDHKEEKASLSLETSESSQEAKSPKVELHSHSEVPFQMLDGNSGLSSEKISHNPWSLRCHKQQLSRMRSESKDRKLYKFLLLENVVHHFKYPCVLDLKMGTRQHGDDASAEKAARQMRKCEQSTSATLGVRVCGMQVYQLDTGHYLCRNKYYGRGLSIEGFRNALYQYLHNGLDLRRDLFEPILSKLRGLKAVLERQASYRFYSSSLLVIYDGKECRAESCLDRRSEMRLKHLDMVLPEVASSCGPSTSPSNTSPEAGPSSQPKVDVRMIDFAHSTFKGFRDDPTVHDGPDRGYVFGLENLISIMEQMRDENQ
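ADP-Glo luminescence measures ADP made by human IP6K1 during a 2 h RT reaction with ATP/IP6 (mix at 1.3 mM/130 uM); top library doses 57.5 and 19.1 uM final.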
HEK293 viab: GF-AFC viability counterscreen for inhibitors of alpha-synuclein gene (SNCA) expression; HEK-293-SNCA-luc viability, GF-AFC fluorescence, 24 h; Potency, µM (highest dose often 57.1 µM), hits mostly cytotoxic; 0.12% of 150,000 active; AID 1671193, 2021; further: nearly all actives have a fitted effect of over 30% in size
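Cytotoxicity counterscreen: after 24 h compound treatment of genome-edited SNCA-luciferase HEK-293 cells, live-cell protease substrate GF-AFC read by fluorescence after 30 min; activity scaled between DMSO (0%) and medium-only (-100%), curves Hill-fitted.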
KDM5B inh: Primary screen for KDM5B Histone Demethylases FDH-coupled qHTS | Lysine-specific demethylase 5B (Homo sapiens), Q9UGL1 | 2.6% of 220,000 active | Potency, µM (series often up to 57.7 µM), most hits filed as inhibitors | KDM5B demethylase, FDH-coupled NADH fluorescence (FDH is formaldehyde dehydrogenase); further: nearly all actives have a fitted effect of over 70% in size
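Here, H3K4me3 peptide (12.5 µM in substrate mix) is demethylated by KDM5BΔAP, 200 nM final, after 10 min compound exposure. Formaldehyde product is coupled through FDH (0.25 U/mL in mix) to NADH fluorescence; 30-min ΔRFU feeds dose-response curves.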
A number is an active result; - = inactive; ? = inconclusive; . = no result shown; [ ] = another dose, or the depositor's remark. An excerpt weighted towards active compounds, which were near 2.9% of everything screened. Unless noted, the call rests on the fitted dose curve; in most records, active means well fitted curve in the direction sought with a large enough effect; inconclusive means small, poorly fitted or top-dose-only effect, or another doubt; inactive means no such curve, though single readings can be large; an effect the other way counts as inactive or inconclusive.

SMILES	SNCA expr inhib	IP6K1 inh	HEK293 viab	KDM5B inh
O=C(NCC1CCN(CC(F)(F)F)C1)c1cc2ccccc2[nH]1 (centres undefined)	.	.	.	-
CC(C)CC(=O)N1CCn2c(nnc2[C@@H]2C[C@@H](O)CN2Cc2ccccc2)C1	-	-	-[12.5 µM]	-
COc1cc2c(cc1OC)C(C[C@H]1CN(C(=O)N3CCOCC3)CC[C@H]1CC(=O)O)=NCC2	-	-	-	-
Cc1noc(C)c1-c1cc2c(cc(C)n2C)c(-c2cccc([S+](C)(=O)[O-])c2)n1	-	-	-	25.1µM
CSc1ccc(-c2ccc3c(c2)C(=O)N2CC[C@H](NC(=O)c4cccs4)[C@H]2C(=O)N3)cc1	-	-	-	25.1µM
Cc1cn2nc(C(=O)Nc3ccc(C)c(F)c3)cc2c(N(C)Cc2ccccc2)n1	-	-	-	-
CC(=O)N1C[C@H](NC(=O)c2cc3c(n(C)c2=O)CCCC3)[C@@H](C2CC2)C1	-	-	-	28.2µM
COc1cc(NC(=O)c2cn(C3CCCC3)c(=O)c3c2c2ccccc2n3C)cc(OC)c1OC	-	-	-	-
Cc1cc(C)n2nc(C(=O)N3CCN4C(=O)CN(C)C(=O)C4C3)cc2n1 (centres undefined)	-	-	-	28.2µM
c1cncc(-c2ccnc(NCC(c3cccnc3)N3CCCCC3)n2)c1 (centres undefined)	-	-	-	32µM
O=C(c1ccc2c(c1)OCO2)N1CCCN(c2cc(-c3ccccc3)[nH]n2)CC1	-	-	-	-
COc1ccc(OC)c(NC(=O)Cn2c(-c3cccc(Cl)c3)nc(C)c(CCO)c2=O)c1	-	-	-	-
O=C(CN1CCN(c2ccc(C(F)(F)F)cn2)CC1)NC1CC1	.	.	.	-
Cc1cnc(CNc2nc(-c3c(C)noc3C)nc3ccccc23)cn1	-	.	-	.
CCc1noc(-c2ccn3c(CNC(=O)c4cc(F)ccc4Cl)nnc3c2)n1	-	-	-	28µM
NC(=O)NC(c1ccc(Cl)cc1)c1ccccc1Cl (centres undefined)	.	.	.	-
CN(C)Cc1nnc(C2CC(NC(=O)c3ccn(C)c(=O)c3)C2)n1C (centres undefined)	-	-	-	31.6µM
O=C(CSc1ncc2c(n1)-c1cc(Cl)ccc1N(Cc1ccccc1)S2(=O)=O)Nc1ccc(F)cc1F	-	-	-	-
CCc1nc2c(=O)n(CC(=O)NCc3cccc(Cl)c3)nc(C)c2s1	-	-	-	-
CNC(=O)[C@@H]1C[C@@H](O)CN1C1CCN(C(=O)CC2CCCCC2)CC1	-	-	-	-
N#Cc1ccc(CN2CCCC3(CN[S+](=O)([O-])c4ccccc4N3)C2)cc1 (centres undefined)	-	-	-	-
NC(=O)COc1ccc(C(=O)N[C@@H]2CN(C(=O)NC3CCCCC3)CCC[C@H]2O)cc1	?	-	-	-
Cc1ccc(-c2ccc3nnc(CNC(=O)Cc4ccc(Cl)cc4)n3n2)cc1	?	-	-	?
O=c1[nH]c(-c2ccc(F)cc2)nc2c1CCN(S(=O)(=O)c1ccc3c(c1)CCC3)C2	-	-	-	?
COc1cc(-c2onc(C)c2C(=O)NCc2cccc(F)c2F)cc(OC)c1OC	-	-	-	31.6µM
SMILES	SNCA expr inhib	IP6K1 inh	HEK293 viab	KDM5B inh
c1coc(-c2ccnc3nc(-c4cccs4)nn23)c1	-	-	-	28µM
NC1CCN(Cc2ccc(C(=O)NCc3ccc(S(N)(=O)=O)cc3)c(=O)[nH]2)C1 (centres undefined)	-	-	-	22µM
O=C(NCc1cccs1)c1ccc2c(c1)n(Cc1cccc(F)c1)c(=O)c1ccnn12	-	-	-	28µM
Cc1cccc(NC(=O)c2nc(S(C)(=O)=O)ncc2Cl)c1	?	-	20µM	?
CC1(C(=O)NCC2CCCO2)CCc2cnc(NCc3ccccc3)nc21 (centres undefined)	-	-	-	40µM
Cc1cc2c(-c3ccccc3)nc(-c3c(C)noc3C)cc2[nH]1	-	-	-	-
Cc1cccc(CNC(=O)NCC2CCN(Cc3ccncc3)C2)c1 (centres undefined)	-	-	-	14.1µM
Oc1ccccc1CN1CCNc2cc(Nc3cccnc3)ncc2C1	-	-	-	35.5µM
COc1ccccc1CNC(=O)CSc1nc(-c2cccs2)nc2ccccc12	.	.	.	-
O=C(NCCCn1ccnc1)c1ccc(-c2ccccc2)cc1	.	.	.	-
O=C(O)c1ccnc(-c2ccnc(NCCN3CCCCC3=O)n2)c1	-	-	-	22µM
CC(C)(CC(=O)O)CC(=O)N[C@H]1C[C@H]2C(=O)Nc3ccc(/C=C/c4ccccc4)cc3C(=O)N2C1	-	-	-	28µM
O=C(O)c1cnc(-c2cc(NCc3ccccn3)nc3[nH]ccc23)c(Cl)c1	-	-	-	?
COCc1cccc(C(=O)NCCC(c2ccccc2)c2ccccc2)c1	.	.	.	-
O=C(C1CCC(=O)N(C2CCCC2)C1)N1CCN(c2nccs2)CC1 (centres undefined)	-	-	-	-
CNC(=O)c1c(F)cccc1Nc1nc(Nc2cc3c(cc2OC)CCN3C(=O)CN(C)C)nc2[nH]ccc12	14µM	-	-	.
CC(=O)Nc1ccc(NC(=O)CCc2ncc(-c3ccccc3)o2)cc1	.	.	.	-
COc1ccc(CNC(=O)c2ccc(-c3ccc(N4CCSCC4)nc3)cc2)cc1OC	-	-	-	?
Cn1cccc1C(=O)N1CC[C@H](NC(=O)NC2CCCCC2)[C@H]1C(=O)N1CCC[C@@H]1C(N)=O	-	-	-	-
Cn1ncc2c(C(=O)NCCc3ccc(Cl)cc3)cc(-c3ccc(Cl)cc3Cl)nc21	?	-	-	70.8µM
O=C(NC[C@H]1Cn2c(-c3ccc(F)cc3)cnc2CO1)C1CCCC1	-	-	-	-
Cc1c(-c2ccc(F)cc2)[nH]c2ccc(CNC(=O)CCN3CCCO3)cc12	-	-	-	32µM
Cc1nc2ncccn2c1C(=O)N1CCC2(CCCN(C)C2=O)C1 (centres undefined)	-	-	-	28.2µM
CC(=O)Nc1ccc(NC(=O)C2c3ccccc3C(=O)N(C3CCCC3)C23CCCC3)cc1 (centres undefined)	-	-	-	?
COCCN1Cc2ccc(NCC(C)C)nc2C(C)(C(=O)Nc2ccc(OC)cc2)C1 (centres undefined)	-	-	?	?
SMILES	SNCA expr inhib	IP6K1 inh	HEK293 viab	KDM5B inh
CCOc1ccc(-n2nc3ccc(NC(=O)Cc4ccccc4)cc3n2)cc1	28µM	-	28µM	?
O=C1NCc2cc(-c3cc4c(ccn4Cc4ccncc4)c(N4CCOCC4)n3)ccc21	-	-	-	32µM
C=CC[C@]12C[C@@H](OC)C(=O)C(OC)=C1O[C@@H](c1cc(OC)c3c(c1)OCO3)[C@@H]2C	.	-	-	.
CN1Cc2cccn2CC1CNC(=O)Nc1ccccc1 (centres undefined)	-	-	-	-
Cc1ccc2c(C(=O)NCc3ccc(Cl)cc3)cnn2c1	-	-	-	35.5µM
COCCCNc1nc2c(S(=O)(=O)c3ccccc3)nnn2c2ccccc12	-	-	-	79µM
COCCN1CCOc2nc(-c3cc(F)ccc3OC)ncc2C1=O	-	-	-	31.6µM
O=C(NC1CC1)c1cnn2ncccc12	-	-	-	32µM

Source: PubChem (National Center for Advancing Translational Sciences (NCATS))
